From PubChem BioAssay (EPA / NIEHS)
Results filed as inconclusive are left out. Some structures have more than one record in an assay (separate samples or runs), and their calls can disagree. The source made the active and inactive calls. How the source made its calls, unless noted: active means hit-call score of the fitted dose curve at least 0.9, where 1 is the maximum; inconclusive means response in the unintended direction; inactive means score below 0.9.

Columns and labels:
[1] = target: Peroxisome proliferator-activated receptor gamma (Homo sapiens) (UniProt P37231); test: OT_PPARg_PPARgSRC1_0480: Odyssey Thera (OT) 8-hour Protein-Complementation Assay for Peroxisome Proliferator-activated Receptor Gamma / SRC-1 Co-activator (AID 2283387);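 further: nuclear to cytoplasmic split Venus YFP fluorescence ratio reporting PPARg SRC-1 interaction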
Sequence of Peroxisome proliferator-activated receptor gamma (Homo sapiens) (P37231 whole entry, looked up, the tested form may be a part): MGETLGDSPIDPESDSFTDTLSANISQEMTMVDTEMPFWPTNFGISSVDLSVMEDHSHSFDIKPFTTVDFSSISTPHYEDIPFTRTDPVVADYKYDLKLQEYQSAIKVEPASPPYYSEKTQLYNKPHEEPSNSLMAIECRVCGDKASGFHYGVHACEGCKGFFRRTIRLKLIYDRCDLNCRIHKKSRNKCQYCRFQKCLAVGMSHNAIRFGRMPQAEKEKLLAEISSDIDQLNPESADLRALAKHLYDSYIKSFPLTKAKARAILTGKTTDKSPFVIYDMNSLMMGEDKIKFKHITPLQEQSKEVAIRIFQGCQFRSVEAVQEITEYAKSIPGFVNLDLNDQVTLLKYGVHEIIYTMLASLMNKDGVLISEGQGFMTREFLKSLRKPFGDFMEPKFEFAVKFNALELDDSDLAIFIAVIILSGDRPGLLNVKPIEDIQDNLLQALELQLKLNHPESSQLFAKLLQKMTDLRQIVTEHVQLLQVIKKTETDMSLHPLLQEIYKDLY
Summary of the method: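 Split-YFP (IFP1/IFP2) PPARg/SRC-1 reporter, HEK293T, 37 °C, 5% CO2; 8 h compound; formaldehyde fix + Draq5; high-content imaging, N/C ratio, ≥350 cells/image, positive direction vs DMSO.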

[2] = target: Peroxisome proliferator-activated receptor gamma (Homo sapiens) (UniProt P37231); test: OT_PPARg_PPARgSRC1_1440: Odyssey Thera (OT) 24-hour Protein-Complementation Assay for Peroxisome Proliferator-activated Receptor Gamma/ SRC-1 Co-activator (AID 2283388);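 further: nuclear to cytoplasmic ratio of reconstituted Venus YFP fluorescence in fixed imaged cells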
Summary of the method: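 Protein-fragment complementation between PPARg and coactivator SRC-1 was measured by fluorescence imaging in transiently transfected HEK293T cells after 24 h treatment. Signal was quantified as N/C ratio in the 488 nm channel, with DMSO as negative control.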

[3] = CEETOX_H295R_OHPREG: CeeTox H295R High-throughput Steroidogenesis Assay for OH-Pregnenolone (OHPREG) (AID 2283434; active means hit-call score of the fitted dose curve at least 0.9, where 1 is the maximum; inactive means score below 0.9); conditions: actives raise or lower the signal
Summary of the method: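 Human adrenal H295R cells were prestimulated 48 h with 10 uM forskolin, then exposed 48 h to chemical in 0.1% DMSO. Medium 17alpha-hydroxypregnenolone was quantified by HPLC-MS/MS after MTBE extraction; bidirectional fitting versus DMSO baseline.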

[4] = CEETOX_H295R_OHPROG: CeeTox H295R High-throughput Steroidogenesis Assay for OH-Progesterone (OHPROG) (AID 2283435; active means hit-call score of the fitted dose curve at least 0.9, where 1 is the maximum; inactive means score below 0.9); conditions: actives raise or lower the signal
Summary of the method: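 H295R adrenal cells prestimulated 48 h with 10 uM forskolin, then exposed 48 h to chemical (0.1% DMSO final). 17alpha-hydroxyprogesterone in medium quantified by HPLC-MS/MS; bidirectional fit versus DMSO, with MTT viability measured in the same wells.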

[5] = CEETOX_H295R_ANDR: CeeTox H295R High-throughput Steroidogenesis Assay for Androstenedione (ANDR) (AID 2283436; active means hit-call score of the fitted dose curve at least 0.9, where 1 is the maximum; inactive means score below 0.9); conditions: actives raise or lower the signal
Summary of the method: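 H295R human adrenal cells (passages ≤10) were exposed to test chemicals for 48 h; androstenedione in medium was MTBE-extracted and quantified by HPLC-MS/MS against a 7-point standard curve. Bidirectional fitting used DMSO as baseline.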

[6] = CEETOX_H295R_CORTIC: CeeTox H295R High-throughput Steroidogenesis Assay for Corticosterone (CORTIC) (AID 2283437; active means hit-call score of the fitted dose curve at least 0.9, where 1 is the maximum; inactive means score below 0.9;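 further: corticosterone secreted into medium quantified by mass spectrometry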); conditions: actives raise or lower the signal
Summary of the method: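 H295R cells were prestimulated 48 h with 10 uM forskolin, then exposed 48 h to test chemical in 0.1% DMSO. Medium corticosterone was MTBE-extracted and quantified by HPLC-MS/MS; bidirectional fit versus DMSO baseline.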

[7] = CEETOX_H295R_CORTISOL: CeeTox H295R High-throughput Steroidogenesis Assay for Cortisol (AID 2283438; active means hit-call score of the fitted dose curve at least 0.9, where 1 is the maximum; inactive means score below 0.9;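 further: cortisol secreted into medium quantified by LC-MS/MS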); conditions: actives raise or lower the signal
Summary of the method: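 Forskolin-primed H295R cells (10 uM, 48 h) treated 48 h with test chemical in 0.1% DMSO. Cortisol in medium quantified by MTBE extraction and HPLC-MS/MS; bidirectional fit vs DMSO, MTT viability in same wells.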

[8] = CEETOX_H295R_DOC: CeeTox H295R High-throughput Steroidogenesis Assay for DOC (AID 2283439; active means hit-call score of the fitted dose curve at least 0.9, where 1 is the maximum; inactive means score below 0.9); conditions: actives raise or lower the signal
Summary of the method: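 H295R cells prestimulated 48 h with 10 uM forskolin, then exposed 48 h to test chemical (0.1% DMSO final). Medium 11-deoxycorticosterone measured by HPLC-MS/MS after MTBE extraction; bidirectional fit vs DMSO, viability checked by MTT in same wells.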

[9] = CEETOX_H295R_ESTRADIOL: CeeTox H295R High-throughput Steroidogenesis Assay for Estradiol (AID 2283440; active means hit-call score of the fitted dose curve at least 0.9, where 1 is the maximum; inactive means score below 0.9;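 further: estradiol secreted into medium quantified by LC-MS/MS after dansyl derivatisation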); conditions: actives raise or lower the signal
Method: CEETOX_H295R is a cell-based, multiplexed-readout assay that uses H295R, a human adrenal gland cell line, with measurements taken at 48 hours after chemical dosing in a 96-well plate.CEETOX_H295R_ESTRADIOL is one of 23 assay component(s) measured or calculated from the CEETOX_H295R assay. It is designed to make measurements of hormone induction, a form of inducible reporter, as detected with absorbance signals by HPLC-MS-MS technology.Data from the assay component CEETOX_H295R_ESTRADIOL was analyzed into 1 assay endpoint. This assay endpoint, CEETOX_H295R_ESTRADIOL, was analyzed with bidirectional fitting relative to DMSO as the negative control and baseline of activity. […] To generalize the intended target to other relatable targets, this assay endpoint is annotated to the steroid hormone intended target family, where the subfamily is estrogens.
Cell culture and media preparation procedures were conducted in accordance with OECD Test No. 456 guidelines, with minor modifications. H295R cells (ATCC CRL-2128) were expanded for 5 passages and frozen in batches in liquid nitrogen. Prior to the steroidogenesis assay, H295R cells were thawed and passed at least 4 times. The maximum passage was 10. Cells were maintained in a 1:1 mixture of DMEM/F12 supplemented with 5ml/L ITS+ Premix (BD Bioscience) and 12.5 ml/L Nu-Serum (BD Bioscience). After seeding cells into 96-well plates at 50-60% confluency, cells were allowed to adhere overnight. Prior to chemical testing, culture medium was replaced with 175 uL medium containing 10 uM forskolin to stimulate steroidogenesis for 48 hours. Following prestimulation, forskolin medium was replaced with medium containing test chemical solubilized in DMSO (ensuring a final concentration of 0.1% DMSO). Test chemicals were incubated for 48 hours, then the medium was removed and split into 2 vials containing approximately 75uL each, and stored at -80 C prior to hormone analysis. For steroid quantification, media samples were shipped to OpAns, LLC (Durham, NC) on dry ice, and samples were thawed to room temperature prior to liquid-liquid extraction. Steroid hormones were extracted from media samples using methyl tertbutyl ether (MTBE). […] Steroid hormones were separated by HPLC, eluted using a reverse phase C18 gradient with electrospray positive ionization, followed by quantification by tandem mass spectrometry (MS/MS). Data were acquired on a MassHunter Workstation Acquisition version B03.01 (Agilent Technologies, Inc.) and processed using MassHunter Quantitative Analysis for QQQ. Accuracy was determined for each hormone analyte from 3 standards to determine upper and lower limits of quantification (ULOQ and LLOQ, respectively) using a 7-point standard curve. Precision and accuracy of the extraction and quantification methods were calculated as the percent relative standard deviation (%RSD) of the spiked standards and percent spiked standard recovered, respectively. […] Test medium was removed following chemical exposure, and cell viability was evaluated in the same wells by MTT. […] Absorbance was read at 570 and 650nm using a Packard Fusion microplate reader. Background correction of absorbance units was used to determine percent change relative to controls. […] When a test chemical reduced cell viability to 20% - 70%, the test chemical was diluted 10-fold and re-evaluated, but if cell viability was <20%, then the test chemical was diluted 100-fold and re-evaluated. […]

[10] = CEETOX_H295R_ESTRONE: CeeTox H295R High-throughput Steroidogenesis Assay for Estrone (AID 2283441; active means hit-call score of the fitted dose curve at least 0.9, where 1 is the maximum; inactive means score below 0.9;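 further: estrone secreted into medium measured by LC-MS/MS after dansyl derivatization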); conditions: actives raise or lower the signal
Method: CEETOX_H295R is a cell-based, multiplexed-readout assay that uses H295R, a human adrenal gland cell line, with measurements taken at 48 hours after chemical dosing in a 96-well plate.CEETOX_H295R_ESTRONE is one of 23 assay component(s) measured or calculated from the CEETOX_H295R assay. It is designed to make measurements of hormone induction, a form of inducible reporter, as detected with absorbance signals by HPLC-MS-MS technology.Data from the assay component CEETOX_H295R_ESTRONE was analyzed into 1 assay endpoint. This assay endpoint, CEETOX_H295R_ESTRONE, was analyzed with bidirectional fitting relative to DMSO as the negative control and baseline of activity. Using a type of inducible reporter, gain or loss-of-signal activity using HPLC-MS-MS was used to understand synthesis of Estrone in H295R cell line at 48hr of chemical exposure. To generalize the intended target to other relatable targets, this assay endpoint is annotated to the steroid hormone intended target family, where the subfamily is estrogens.
Cell culture and media preparation procedures were conducted in accordance with OECD Test No. 456 guidelines, with minor modifications. H295R cells (ATCC CRL-2128) were expanded for 5 passages and frozen in batches in liquid nitrogen. Prior to the steroidogenesis assay, H295R cells were thawed and passed at least 4 times. The maximum passage was 10. […] After seeding cells into 96-well plates at 50-60% confluency, cells were allowed to adhere overnight. Prior to chemical testing, culture medium was replaced with 175 uL medium containing 10 uM forskolin to stimulate steroidogenesis for 48 hours. Following prestimulation, forskolin medium was replaced with medium containing test chemical solubilized in DMSO (ensuring a final concentration of 0.1% DMSO). Test chemicals were incubated for 48 hours, then the medium was removed and split into 2 vials containing approximately 75uL each, and stored at -80 C prior to hormone analysis. For steroid quantification, media samples were shipped to OpAns, LLC (Durham, NC) on dry ice, and samples were thawed to room temperature prior to liquid-liquid extraction. Steroid hormones were extracted from media samples using methyl tertbutyl ether (MTBE). […] Steroid hormones were separated by HPLC, eluted using a reverse phase C18 gradient with electrospray positive ionization, followed by quantification by tandem mass spectrometry (MS/MS). Data were acquired on a MassHunter Workstation Acquisition version B03.01 (Agilent Technologies, Inc.) and processed using MassHunter Quantitative Analysis for QQQ. Accuracy was determined for each hormone analyte from 3 standards to determine upper and lower limits of quantification (ULOQ and LLOQ, respectively) using a 7-point standard curve. Precision and accuracy of the extraction and quantification methods were calculated as the percent relative standard deviation (%RSD) of the spiked standards and percent spiked standard recovered, respectively. The goal was to achieve 100% accuracy (i.e., recover all spiked-in standard at quantification with minimal loss during run time) and good precision (i.e., have %RSD <15% to ensure reproducibility). Test medium was removed following chemical exposure, and cell viability was evaluated in the same wells by MTT. […] Absorbance was read at 570 and 650nm using a Packard Fusion microplate reader. Background correction of absorbance units was used to determine percent change relative to controls. […]

Measured: AC50

CC(C)(OOC(C)(C)c1ccccc1)c1ccccc1
inactive: [1] | [2]

OCCCBr
inactive: [1] | [2]

CCN(CC)CCO
inactive: [1] | [2]

COC(=O)c1ccccc1N
inactive: [1] | [2]

CS(=O)(=O)NC(=O)c1cc(Oc2ccc(C(F)(F)F)cc2Cl)ccc1[N+](=O)[O-]
inactive: [1] | [2]

Clc1ccccc1Cl
inactive: [1] | [2]

Clc1ccc(C(c2ccc(Cl)cc2)C(Cl)(Cl)Cl)cc1
inactive: [1] | [2]

CC(C)(C)OOC(=O)c1ccccc1
inactive: [1] | [2]

CCCCCCCCOC(=O)c1ccc(C(=O)OCCCCCCCC)c(C(=O)OCCCCCCCC)c1
inactive: [1] | [2]

[Cl-].[Cl-].[Hg+2]
inactive: [1] | [2]

CN(C)c1ccc(C(=O)c2ccc(N(C)C)cc2)cc1
inactive: [1] | [2]

COC(=O)Nc1nc2ccccc2[nH]1
inactive: [1] | [2]

ClCCOCCCl
inactive: [1] | [2]

Brc1ccc(Oc2ccccc2)cc1
inactive: [1] | [2]

Nc1cc(Cl)cc(C(=O)O)c1Cl
inactive: [1] | [2]

Nc1ccc(Cl)cc1N
inactive: [1] | [2] | [4] | [5] | [6] | [7] | [8]
active: [1] 45.3 µM | [3] 1.41 µM

CCCCCCCCn1sccc1=O
inactive: [1] | [2]

Nc1ccc(N=Nc2ccccc2)cc1
active: [3] 50 µM | [4] 12.6 µM | [7] 68.7 µM | [8] 12.8 µM
not listed: [5]
inactive: all other assays above

CCOC(=O)[C@]1(c2ccccc2)Oc2ccccc2[C@@H]1N
active: [3] 1.4 µM | [4] 3.16 µM | [6] 0.33 µM | [7] 2.9 µM | [8] 2.52 µM
inactive: [1] | [2]

c1ccc2c(c1)-c1cccc3cccc-2c13
active: [3] 14 µM | [4] 30.7 µM
inactive: [1] | [2]

CCC12COCN1COC2
inactive: [1] | [2]

CCCCCCCCCCCCCN1CC(C)OC(C)C1 (centres undefined)
active: [3] 12.5 µM | [4] 17.6 µM | [8] 6.39 µM
not listed: [5]
inactive: all other assays above

CNC(=O)Oc1cccc2c1OC(C)(C)C2
active: [10] 0.494 µM
inactive: all other assays above

O=C(Oc1ccc(Br)cc1)N1CCN2CCC1CC2
active: [4] 12.8 µM | [8] 1.06 µM
inactive: [1] | [2] | [6] | [7]

c1ccc(C2CO2)cc1 (centres undefined)
inactive: [1] | [2]

c1ccc(NNc2ccccc2)cc1
inactive: [3] | [7]
active: [4] 48.6 µM

[As]#[In]
inactive: [3] | [6] | [8]

COP(=S)(OC)SCN1C(=O)c2ccccc2C1=O
not listed: [5] | [9] | [10]
inactive: all other assays above

Cc1ccc(N)c(N)c1
inactive: [3] | [6] | [7] | [8]

O=C(Nc1ccccc1)c1ccccc1I
active: [3] 32.3 µM | [4] 40.9 µM | [8] 25.7 µM
inactive: all other assays above

CCOc1cccc(C2(N3CCN(c4ccccc4)CC3)CCC(C)CC2)c1 (centres undefined)
inactive: [1] | [2] | [7]
active: [3] 81.7 µM | [4] 35.7 µM | [6] 23.6 µM | [8] 29.8 µM
